# Experimental data: PubChem BioAssay (Tox21)
# Where “and” joins values, the source holds several entries; their conditions need not be identical. Equal entries are not always repeated. Records with an inconclusive call do not appear. Values without a mark were called inactive. Calls of active or inactive are those of the source. Calls follow the shape of the dose curve; as a rule, active = well fitted cell-killing curve with a large enough effect in the repeat runs; inconclusive = weak or mixed curves; inactive = flat fitted curve, though single readings scatter.
# Test: qHTS assay to identify small molecule antagonists of the estrogen related receptor (ERR) signaling pathway from Tox21 library - cell viability counter screen (AID 1224834); also: nearly all actives have a fitted effect of over 30% in size
# Conditions: ERR reporter cells viability, CellTiter-Fluor, 17.5 h; series mostly up to 92.4 µM; viability change, negative = cytotoxic: at the top concentration
# Procedure, shortened: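 After 17.5 h of compound exposure at 37 C, ERR cells are incubated with CellTiter-Fluor for 30 min and fluorescence intensity serves as the viability measure.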
# % is scaled to controls: 0 for no effect and ±100 for the full control effect; potency is read from the fitted curve at half-maximal effect.
SMILES,Potency,"viability change, negative = cytotoxic"
FC(F)C(F)(F)OCC(Cn1cncn1)c1ccc(Cl)cc1Cl (stereo not given),43 µM (active),
COC(=O)c1ccccc1S(=O)(=O)NC(=O)Nc1nc(C)nc(OC)n1,,1.8%
O=C(NC(=O)c1ccccc1Cl)Nc1ccc(OC(F)(F)F)cc1,,-0.524%
CC(Cc1ccccc1)N(C)Cc1ccco1 (stereo not given),,3.14% [at 42.5 µM]
CSSC,,-8.82%
Nc1ccc(N=Nc2ccccc2)cc1,24.3 µM (active),
Nc1nc(N)nc(Cl)n1,,1.46%
O=C(Nc1ccc(F)cc1F)c1cccnc1Oc1cccc(C(F)(F)F)c1,,0.0811%
COP(=S)(OC)Oc1nc(Cl)c(Cl)cc1Cl,,1.64%
ClSC(Cl)(Cl)Cl,,-0.547%
CCN(CC)C(=O)N[C@@H]1C=C2c3cccc4[nH]cc(c34)C[C@@H]2N(C)C1,,-5.68% [at 42.5 µM]
CCC[CH2][Sn]([CH2]CCC)([CH2]CCC)[CH2]CCC,27.3 µM (active),
CNC(=O)CSP(=O)(OC)OC,,7.58%
Clc1cc(Cl)c(-c2cc(Cl)c(Cl)cc2Cl)cc1Cl,,0.967% [at 42.5 µM]
CCCCON=O,,2.59%
CC(C)NCC(O)c1ccccc1Cl (stereo not given),,7.07% [at 42.5 µM]
C#CCO,,0.655%
Cc1cc2c3c(c1)C(c1ccccc1)=N[C@@H](NC(=O)c1ccncc1)C(=O)N3CC2,,-0.455%

SMILES,Potency,"viability change, negative = cytotoxic"
BrCCCBr,,2.55%
N#Cc1ccc(N(CC(N)=O)CC(F)(F)F)cc1C(F)(F)F,,-1.83%
CCNc1nc(NC(C)C(C)C)nc(SC)n1 (stereo not given),,1.21%
COCCC#N,,1.68%
CCCCCCCCCCCCCCn1cc[n+](C)c1,27.4 µM (active) and 30.3 µM (active),
C[N+]1(C)[C@@H]2CC[C@H]1CC(OC(=O)C(CO)c1ccccc1)C2 (stereo not given in full),,0.621% [at 42.5 µM]
C=CC(=C)C,,1.35%
Cc1ccn2nc(S(=O)(=O)Nc3c(F)cccc3F)nc2n1,,3.26%
O=[N+]([O-])c1ccccc1-c1ccccc1,,1.51%
CN1[C@@H]2CC[C@H]1CC(O)C2 (stereo not given in full),,0.412%
CN,,-0.0159%
CC(C)=CCN1CC[C@@]2(C)c3cc(O)ccc3C[C@@H]1[C@@H]2C,,-2.27%
CC1CN1 (stereo not given),,0.32%
CC(Cc1ccc2c(c1)OCO2)NO (stereo not given),,3.38%
O=[N+]([O-])c1ccc(CCl)cc1,,-1.25%
CC1CCCC1,,0.131%
Oc1ccc([C@H]2CNCc3c2ccc(O)c3O)cc1O,,-7.14% [at 42.5 µM]
